# Screen size: about 360,000 compounds; about 2,200 (0.61%) were called active. This is one part of a sample in which actives are shown more often than they occur. Unmarked numbers belong to inactive results.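 The calls were made as follows: active = inhibition above a per-plate cutoff, the plate's mean sample inhibition plus 3 SD (cut at about 24% in these data); inactive = the rest.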
# Assay: nonselective inhibitors of ATP calcium response in CHO-K1, primary screen, counter-screen for M1 antagonist project, cell-based, Fluo-8 calcium fluorescence, full deck, 1536-well (AID 602250);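 also: 0% = DMSO plus EC80 ATP and 100% = DMSO alone without ATP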
# Conditions: CHO-K1 parental, ATP-induced calcium, Fluo-8 fluorescence; at 3 µM; active compounds read high
row,Structure (SMILES),inhibition
1,COc1cc(CNc2ncn[nH]2)ccc1OCc1ccccc1C,-1.69%
2,CC(=O)c1cccc(NC(=O)C2CCCN2S(=O)(=O)c2cccc3nsnc23)c1 (stereo unspecified),5.27%
3,CC1(C)CC(=O)c2cnc3nc4ccccc4n3c2C1,-11.2%
4,CC(NC(=S)Nc1ccccc1)C1COc2ccccc2O1 (stereo unspecified),4.65%
5,CN(CC(=O)Nc1cccc(F)c1)C(=O)C1=COCCO1,9.82%
6,CC(NC(=O)CNC(=O)Cc1cccc2ccccc12)c1ccc(S(N)(=O)=O)cc1 (stereo unspecified),4.92%
7,CSc1ccccc1NC(=O)c1ccc2c(c1)CCN2S(C)(=O)=O,-14.8%
8,COc1ccc(C(=O)COC(=O)Cn2cnc3c2c(=O)n(C)c(=O)n3C)c(OC)c1,-0.99%
9,O=C1c2ccccc2C(=O)N1CC1c2ccccc2CCN1S(=O)(=O)c1ccccc1 (stereo unspecified),-4.18%
10,CCc1c(SCCC(=O)O)nc2ccccc2c1C,-13.8%
11,CCCCSc1[nH]c(=O)c(C(=O)OCC)cc1C#N,5.2%
12,Fc1ccccc1CCNc1nnnn1-c1ccccc1,-1.72%
13,N/C(=N\OC(=O)/C=C/c1ccccc1)c1ccc(Br)cc1,24.5% (active)
14,O=C(Nc1c(C(=O)N2CCCCC2)cnn1-c1ccccc1)c1ccco1,-0.49%
15,Cc1ccc(C)c(NC(=O)C2Cc3ccccc3CN2C(=O)OCc2ccccc2)c1 (stereo unspecified),-8.92%
16,CNS(=O)(=O)c1ccc2c(c1)[nH]c(=S)n2C,35.9% (active)
17,COc1ccc(CCNC(=O)Cc2ccc(C)cc2)cc1OC,8.59%
18,Cc1n[nH]c(=O)c2c(NC(=O)CSc3cc(Cl)ccc3Cl)oc(C)c12,-14.8%
19,O=C(Nc1ccccc1)c1ccc2nsnc2c1,29.9% (active)
20,CSc1nsc(NC(=O)Nc2ccccc2)n1,28.2% (active)
21,Nc1cccc(S(=O)(=O)Nc2ccc(SC(F)F)cc2)c1,12.1%
22,Cc1ccc(S(=O)(=O)N2C[C@]3(O)C[C@@H]4C(=O)N(c5ccccc5)C(=O)[C@@H]4C[C@]3(OC(=O)NC3CC3)C2)cc1,-3.35%
23,CCC(=O)N1CCc2cc(S(=O)(=O)CCC(=O)N3CCN(c4ccccc4F)CC3)ccc21,-5.31%
24,CC(C)n1c(=O)[nH]c2cc(C(=O)Nc3ccccc3)ccc21,2.48%
25,Cc1c(-c2ccccc2)cn2c1-c1ccc(C)n1CC2,43.4% (active)
26,O=C1C(C=NCC2CCCO2)=C(O)c2ccccc21 (stereo unspecified),-5.68%
